Data on 25 molecules can be found in PubChem BioAssay AID1259415 (National Center for Advancing Translational Sciences (NCATS), 2018).

In all, about 410,000 compounds went through this assay and about 18,000 (4.4%) were called active. Not shown: some 7% with an inconclusive outcome. No stated cut-off is given here; in the data, active means activity change below about -60%; inconclusive means no clear call, values can overlap the other calls; inactive means above about -39%. The sample as a whole holds a higher share of actives than the screen did.
On the % scale 0 is the no-effect control and ±100 the full control effect.

The nature of the experiment: qHTS Assay for inhibitors of the human cytomegalovirus (HCMV). The settings on record: HFF cells, HCMV-luciferase reporter, 72 h; at 57.5 µM; hits give low values. Put shortly:
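Two compound doses tested in HFFs infected with HCMV-luciferase, MOI 1 PFU/cell, 72 h at 37C. Lysate luminescence read with OneGlo; data normalized against buffer-only and 10uM Salinomycin inhibitor controls.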
Regarding `COc1cccc(N2CCN(S(=O)(=O)c3cc(Br)cc4c3N(C(=O)C3CC3)CC4)CC2)c1`, the activity change, negative = inhibition is 7.82% (inactive).
With `Cc1ccc(Cn2c(=O)n(CCCC(=O)NCc3ccccc3Cl)c(=O)c3ccccc32)cc1` the figure was 20.2% (inactive); with `C=CCN(CC=C)S(=O)(=O)c1ccc(C(=O)Nc2nc3c(s2)CCc2ccccc2-3)cc1`, -86.4% (active); with `CCN(CCCNC(=O)c1c(C)oc2ncn(CC(C)C)c(=O)c12)Cc1ccccc1`, -5.33% (inactive).
Regarding `Cc1ccc(NC(=O)Nc2sc3nc4n(c(=O)c3c2C)CCC(C)CC4)c(Cl)c1` (stereo not given), the activity change, negative = inhibition was -0.215% (inactive).
With `CC(=O)N1CCCc2ccc(NS(=O)(=O)c3ccc(F)cc3F)cc21` the figure was 51.5% (inactive); with `Cc1ccc(Oc2c(C(F)(F)F)oc3c(CN4CCCCC4)c(O)ccc3c2=O)cc1`, 13.5% (inactive).
As for `CCOC(=O)c1ccc(NC(=O)C2CC(=O)NC(=Nc3ccc(C)c(C)c3)S2)cc1` (stereo not given), the activity change, negative = inhibition was -14.2% (inactive).
With `COc1cc(NC(=O)c2nn(-c3ccc(C)cc3)c(=O)c3c2c2ccccc2n3C)cc(OC)c1OC` the figure was 8.56% (inactive); with `CCc1ccc(N2C(=O)CN(S(=O)(=O)CC)CC2(C)C(=O)NC2CCCCC2)cc1` (stereo not given), 0% (inactive).
With `COc1ccc(NC(=O)C(CC(C)C)NS(=O)(=O)c2ccc3c(c2)CCN3C(C)=O)cc1OC` (stereo not given) the figure was -16% (inactive); with `COc1ccc(Nc2cc(Sc3ccc(OC)cc3)ncn2)cc1`, -88.8% (active).
Regarding `CNP1(NC)=Nc2nn(-c3ccccc3)c(N)c2C(c2ccccc2)=N1`, the activity change, negative = inhibition was 43.5% (inactive).
For `COc1ccc(NC(=O)CSc2nccn2Cc2ccc3c(c2)OCO3)cc1` the value was 2.57% (inactive); for `Cc1ccc(S(=O)(=O)N2C[C@@H]3CCCC[C@@H]3[C@@H](C)[C@H]2c2cn(Cc3ccccc3)c3ccc(F)cc23)cc1`, -65.2% (active).
For `COc1ccc(NC(=O)Cn2cc(C(=O)c3ccncc3)c(=O)c3cc(C)ccc32)cc1Cl` the value was -8.82% (inactive); for `COc1cccc(NC(=O)N2CCCC2C(=O)NC2CCCCC2)c1` (stereo not given), -32.8% (inactive); for `COc1ccc(Br)cc1C1CC(=O)Nc2c1c(C)nn2-c1nc(C)cc(C)n1` (stereo not given), -4.09% (inactive).
For `Cc1cc(C)n(CC(C)NCc2c(C(=O)N3CCOCC3)nc3c(C)cccn23)n1` (stereo not given) the value was 16% (inactive); for `Cc1ccc(NC(=O)CSc2nc3c([nH]c4ccccc43)c(=O)n2-c2ccccc2)cc1Cl`, -24% (inactive); for `CCOC(=O)C1(Cc2cccc(OC)c2)CCN(C(C)COC)CC1` (stereo not given), -7.28% (inactive).
On to `CCOc1cc(C(=O)N2CCc3cc(OC)c(OC)cc3C2)ccc1OC(F)F`, for which the activity change, negative = inhibition was -71.6% (active).
With `CC(NC(=O)CN(C)S(=O)(=O)c1ccc(F)cc1)C1CC2CCC1C2` (stereo not given) the figure was 5.39% (inactive); with `CCOc1ccc(-c2n[nH]c3c2C(c2ccccc2OC)N(c2ccc(Br)cc2)C3=O)cc1` (stereo not given), 21.3% (inactive).
With `NC1=CC(=O)C(=O)c2cccnc21`, the activity change, negative = inhibition was -78.2% (active).
